In all, about 1,200 compounds went through this assay and about 970 (81%) were called active. No rule for the calls is given here. The set was probably picked from earlier hits. These entries were drawn from the full list. Entries with a potency or affinity are not part of this list.
These compounds were tested against Transforming acidic coiled-coil-containing protein 3 (Homo sapiens) (UniProt Q9Y6A5) (assay: inhibition of ARNT PAS-B/TACC3 complex formation – biochemical, AlphaScreen, cherry-picked samples, confirmation (AID 651703;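 also: TACC3 partner is the GST-tagged E629A mutant dimer; hits lower the signal meaning they disrupt ARNT binding to TACC3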)). Details: AlphaScreen His-ARNT PAS-B / GST-TACC3 binding, luminescence; series mostly up to 68 µM.
With `COC(=O)c1[nH]c2cc(OC)c(OC)cc2c1NC(=O)Oc1ccccc1` the outcome was “inactive”.
For `C[C@H](CO)N1C[C@H](C)[C@H](CN(C)C(=O)Nc2cccc3ccccc23)OCCCC[C@H](C)Oc2ccc(NC(=O)CCCN(C)C)cc2C1=O`, the outcome was “inactive”.
In the case of `C[C@@H]1CN([C@@H](C)CO)C(=O)c2cc(NC(=O)C3CCCCC3)ccc2O[C@@H](C)CCCCO[C@@H]1CN(C)C(=O)NC1CCCCC1`, the outcome is reported as “inactive”.
For `CC(C)NC(=O)N(C)C[C@H]1OCCCC[C@H](C)Oc2ccc(NC(=O)Cc3ccccc3)cc2C(=O)N([C@H](C)CO)C[C@H]1C`, the outcome was “inactive”.
`C[C@@H]1CN([C@@H](C)CO)C(=O)c2cc(NC(=O)CCCN(C)C)ccc2O[C@@H](C)CCCCO[C@H]1CN(C)C(=O)Nc1cccc2ccccc12` was tested, and the outcome was “inactive”.
With `CC(C)NC(=O)Nc1ccc2c(c1)C(=O)N([C@@H](C)CO)C[C@H](C)[C@@H](CN(C)C)OCCCC[C@H](C)O2` the outcome was “inactive”.
With `CC(C)NC(=O)Nc1ccc2c(c1)C(=O)N([C@H](C)CO)C[C@@H](C)[C@@H](CN(C)C(=O)Nc1ccccc1)OCCCC[C@@H](C)O2` the outcome was “inactive”.
`O=C(c1cc(-c2ccccc2)on1)N1CCC(N2CCCC2)CC1` was tested, and the outcome was “inactive”.
`O=C(Nc1nc(-c2ccccc2)cs1)c1cc(-c2ccccc2)on1` was tested, and the outcome was “inactive”.
`COc1ccc(-c2cnc3c(c2)C(=O)N([C@@H](C)CO)C[C@H](C)[C@@H](CN(C)Cc2cccnc2)O3)cc1` was tested, and the outcome was “inactive”.
`C[C@@H]1CN([C@H](C)CO)C(=O)c2cccc(NC(=O)c3ccncc3)c2O[C@@H]1CN(C)Cc1ccc(-c2ccccc2)cc1` was tested, and the outcome was “inactive”.
`C[C@@H]1CN([C@H](C)CO)C(=O)c2cc(NS(C)(=O)=O)ccc2O[C@@H]1CN(C)S(=O)(=O)c1ccc(F)cc1` was tested, and the outcome was “inactive”.
With `CNC[C@@H]1Oc2c(NS(=O)(=O)c3cccs3)cccc2C(=O)N([C@@H](C)CO)C[C@H]1C` the outcome was “inactive”.
`COc1ccc(S(=O)(=O)Nc2ccc3c(c2)C(=O)N([C@H](C)CO)C[C@H](C)[C@H](CN(C)S(=O)(=O)c2ccc(C)cc2)O3)cc1` was tested, and the outcome was “inactive”.
With `O=C(CN1CCCCCC1)Nc1ccccc1[N+](=O)[O-]` the outcome was “inactive”.
With `CCN(CC(=O)NCc1cccs1)CC(=O)Nc1cccc(S(N)(=O)=O)c1` the outcome was “inactive”.
In the case of `Cc1nnc(NC(=O)CSc2nnc(CNC(=O)c3ccc(S(=O)(=O)N(C)C)cc3)o2)s1`, the outcome is reported as “inactive”.
`Cc1c(CC(=O)NCC(=O)NCC(=O)O)c(=O)oc2cc3oc4c(c3cc12)CCCC4` was tested, and the outcome was “inactive”.
For `Cc1cc(F)ccc1NS(=O)(=O)c1cccc2nsnc12`, the outcome was “inactive”.
For `CC(=O)NC1=NC(=O)/C(=C/c2cn(C(C)=O)nc2-c2ccccc2)S1`, the outcome was “inactive”.
In the case of `Cc1ccc(-c2nc(C)sc2CC(=O)NCc2ccco2)cc1`, the outcome is reported as “inactive”.
With `Cc1cc(=O)n(-c2ccc(O)cc2)[nH]1` the outcome was “inactive”.
`O=C(NCC1CCCO1)c1onc(CSc2ccc(F)cc2)c1C(=O)O` (centres undefined) was tested, and the outcome was “inactive”.
`Cc1cc(C)c(S(=O)(=O)N2CCCC2=O)c(C)c1N(C)S(C)(=O)=O` was tested, and the outcome was “inactive”.
With `O=C(C[C@H]1C=C[C@@H](NC(=O)C2CC2)[C@@H](CO)O1)Nc1nccs1` the outcome was “inactive”.
With `Cc1[nH]n2c(=O)c3c(nc2c1-c1ccccc1)CCC3` the outcome was “inactive”.
`COc1cc(/C=C2\S/C(=N/S(=O)(=O)c3ccccc3)NC2=O)c([N+](=O)[O-])cc1OC` was tested, and the outcome was “inactive”.
For `COc1ccc(Cc2nnc(N/N=C(\C)c3ccccc3)[nH]c2=O)cc1OC`, the outcome was “inactive”.
In the case of `O=C(CSc1nnc(-c2ccccn2)o1)Nc1ccccc1C(F)(F)F`, the outcome is reported as “inactive”.
For `O=C(c1cc(-c2ccccc2)on1)N1CCc2cccnc21`, the outcome was “inactive”.
`CN1CCN(C(=O)c2cc(-c3ccccc3)on2)CC1` was tested, and the outcome was “inactive”.
For `COc1ccc(-c2nc(CN3CCC(C(=O)NC4CCCc5ccccc54)CC3)c(C)o2)cc1OC` (centres undefined), the outcome was “inactive”.
In the case of `O=C(C[C@@H]1CC[C@H](NC(=O)CN2CCOCC2)[C@H](CO)O1)NCCc1ccncc1`, the outcome is reported as “inactive”.
With `CN(C)S(=O)(=O)N1CCN(S(=O)(=O)c2ccc(F)cc2)CC1` the outcome was “inactive”.
`Cc1nnc(NC(=O)CSc2nnc(CNC(=O)c3ccc(F)cc3)o2)s1` was tested, and the outcome was “inactive”.
`COc1ccc2cc1Oc1ccc(cc1)C[C@H]1c3cc(c(OC)cc3CCN1C)Oc1c(OC)c(OC)cc3c1[C@@H](C2)N(C)CC3` was tested, and the outcome was “inactive”.
With `CCC(C(=O)Nc1ncn[nH]1)(C(F)(F)F)C(F)(F)F` the outcome was “inactive”.
`CC(=O)c1cccc(NC(=O)N2CCCC2C(=O)NCc2ccccc2)c1` (centres undefined) was tested, and the outcome was “inactive”.
In the case of `COc1ccc(/C(C)=N\NC(=O)CSc2nnc(C)s2)cc1`, the outcome is reported as “inactive”.
`O=C(NCC1CC1)c1cc(-c2ccccc2)on1` was tested, and the outcome was “inactive”.
For `NS(=O)(=O)c1ccc(CCNC(=O)c2ccc3c(c2)OCO3)cc1`, the outcome was “inactive”.
In the case of `O=C(NCCCO)c1cc(-c2ccccc2)on1`, the outcome is reported as “inactive”.
For `Oc1c(Br)cccc1/C=N/c1ncn[nH]1`, the outcome was “inactive”.
In the case of `Cn1c(=NC(=O)c2cnccn2)sc2ccccc21`, the outcome is reported as “inactive”.
`O=C1NC[C@H](c2ccccc2)OC(=O)[C@H](Cc2ccc(F)cc2)CC/C=C/C[C@@H]1CC(=O)N(CCO)Cc1ccccc1` was tested, and the outcome was “inactive”.
In the case of `COc1ccc(Nc2nc(N)nc(CN3CCOCC3)n2)cc1`, the outcome is reported as “inactive”.
With `Fc1ccc(/C=N/Nc2ncnc3nc[nH]c23)cc1F` the outcome was “inactive”.
`CCn1c(Cc2ccccc2)nnc1SCC(=O)Nc1ccc(N)cc1` was tested, and the outcome was “inactive”.
`COCCNC(=O)Cn1cc(C(=O)c2cccs2)c2ccccc21` was tested, and the outcome was “inactive”.
In the case of `C[C@H]1CCCCO[C@H](CN(C)C(=O)Nc2ccc(F)cc2)[C@@H](C)CN([C@@H](C)CO)C(=O)c2cc(NS(=O)(=O)c3ccc(Cl)cc3)ccc2O1`, the outcome is reported as “inactive”.
In the case of `CC(OC(=O)Cc1c(F)cccc1Cl)C(=O)NC1(C#N)CCCCC1` (centres undefined), the outcome is reported as “inactive”.
In the case of `Nc1ccc(C(=O)Nc2ccc3c(O)cc(S(=O)(=O)O)cc3c2)cc1`, the outcome is reported as “inactive”.
`Cc1cc2c(NC(=O)CC(C)(C)CC(=O)O)cccc2nn1` was tested, and the outcome was “inactive”.
In the case of `O=C(O)c1ccc(Br)c(S(=O)(=O)N2CCCC2)c1`, the outcome is reported as “inactive”.
`CCN1CCN(c2ccc(NC(=O)c3cccc(S(=O)(=O)N4CCCC4)c3)cc2)CC1` was tested, and the outcome was “inactive”.
For `COc1cc(/C=N/NC(=O)CCN2CCN(c3ccccc3)CC2)cc(OC)c1OC`, the outcome was “inactive”.
In the case of `O=C(Nc1cn2ccccc2n1)c1cc(-c2ccccc2)on1`, the outcome is reported as “inactive”.
In the case of `CC(NC(=O)COC(=O)c1ccc([N+](=O)[O-])o1)c1ccccc1` (centres undefined), the outcome is reported as “inactive”.
`COC(=O)c1[nH]c2ccc(C)cc2c1NC(=O)c1ccccc1[N+](=O)[O-]` was tested, and the outcome was “inactive”.
With `O=C(NC1CCc2ccccc2C1)c1cc(-c2ccccc2)on1` (centres undefined) the outcome was “inactive”.
In the case of `Cc1ccccc1Oc1nc(-c2ccccn2)nc2ccccc12`, the outcome is reported as “inactive”.
For `CCOC(=O)CC(NC(=O)Cc1ccc(F)cc1)c1ccccc1Cl` (centres undefined), the outcome was “inactive”.
With `COc1cc(C2Nc3ccccc3C(=O)N2NS(C)(=O)=O)c([N+](=O)[O-])cc1OC` (centres undefined) the outcome was “inactive”.
For `NC1=NN=C(N2N=C(c3ccccc3)CC2(O)C(F)(F)F)n2ncnc2C1` (centres undefined), the outcome was “inactive”.
`O=C1C=C(O)c2cccc(O)c2C1=O` was tested, and the outcome was “inactive”.
For `CCc1c(C)sc(NC(=O)C2CC(c3c(F)cccc3Cl)=NO2)c1C#N` (centres undefined), the outcome was “inactive”.
`CC[C@]1(O)CC2CN(CCc3c([nH]c4ccccc34)[C@@](C(=O)OC)(c3cc4c(cc3OC)N(C=O)[C@H]3[C@@](O)(C(=O)OC)[C@H](OC(C)=O)[C@]5(CC)C=CCN6CC[C@]43[C@@H]65)C2)C1` (some centres undefined) was tested, and the outcome was “inactive”.
For `COc1ccccc1C(=O)Nc1ccccc1N1CCCCC1`, the outcome was “inactive”.
`O=C(C[C@H]1C=C[C@@H](NC(=O)Nc2ccccc2)[C@@H](CO)O1)NCc1ccccn1` was tested, and the outcome was “inactive”.
For `Cc1ccc(N(C)S(=O)(=O)c2cccc(C(=O)Oc3ccc4c(C)cc(=O)oc4c3)c2)cc1`, the outcome was “inactive”.
For `Cc1ccc(S(=O)(=O)Cn2nnnc2C(c2ccccc2)N2CCN(c3ccccc3)CC2)cc1` (centres undefined), the outcome was “inactive”.
With `O=C(NC1Cc2ccccc2C1)[C@H]1N[C@H]2c3cccc(=O)n3C[C@H]2[C@@H]1CO` the outcome was “inactive”.
With `Cc1[nH]n(-c2ccccc2)c(=O)c1C(c1ccc(C(=O)O)cc1)c1c(C)[nH]n(-c2ccccc2)c1=O` the outcome was “inactive”.
In the case of `Cc1[nH]n(-c2ccccc2)c(=O)c1C(c1ccc(O)c([N+](=O)[O-])c1)c1c(C)[nH]n(-c2ccccc2)c1=O`, the outcome is reported as “inactive”.
With `COc1ccc(CCNC(=O)C23CCC(C)(C(=O)C2Br)C3(C)C)cc1OC` (centres undefined) the outcome was “inactive”.
With `Cn1c(CCNC(=O)c2ccc(Cl)c(Cl)c2)nnc1SCc1ccc(Cl)c(Cl)c1` the outcome was “inactive”.
With `O=C(c1cc(-c2ccccc2)on1)N1CCN(c2ccncc2)CC1` the outcome was “inactive”.
For `O=C(C1=C(O)C(=O)N(Cc2ccccc2)C1c1ccncc1)c1ccco1` (centres undefined), the outcome was “inactive”.
For `COc1cc(Cc2nccc3cc(OC)c(OC)cc23)c(S(=O)(=O)O)cc1OC`, the outcome was “inactive”.
For `CC=Cc1ccc2n(c1=O)C[C@H]1[C@H](CO)[C@@H](C(=O)NC3CCC3)[C@@H]2N1S(=O)(=O)c1cn(C)cn1` (mixture of isomers), the outcome was “inactive”.
In the case of `Cc1cc(C)c(C(N)=O)c(Nc2cccc3ccccc23)n1`, the outcome is reported as “inactive”.
In the case of `COc1ccc(Nc2nnc(-c3ccc(C(N)=O)cc3)c3ccccc23)cc1`, the outcome is reported as “inactive”.
In the case of `C[C@@H]1CN([C@@H](C)CO)C(=O)c2cc(NS(=O)(=O)c3cccs3)ccc2O[C@H]1CN(C)CC1CCCCC1`, the outcome is reported as “inactive”.
In the case of `COc1ccc(-c2cnc3c(c2)C(=O)N([C@@H](C)CO)C[C@@H](C)[C@@H](CN(C)Cc2cccnc2)O3)cc1`, the outcome is reported as “inactive”.
With `C/C(=C\C(=O)c1ccccc1)Nc1ccc(N2CCOCC2)cc1` the outcome was “inactive”.
With `CCCc1nnc(NS(=O)(=O)c2ccc(C)cc2)o1` the outcome was “inactive”.
For `Cc1ccc(S(=O)(=O)n2nc(C)c(C#N)c2N)cc1`, the outcome was “inactive”.
For `COC(=O)c1c(N)n(-c2ccc(NC(C)=O)cc2)c2nc3ccccc3nc12`, the outcome was “inactive”.
`CC(C)C#Cc1ccc2c(c1)O[C@@H](CN(C)C(=O)CN(C)C)[C@@H](C)CN([C@@H](C)CO)S2(=O)=O` was tested, and the outcome was “inactive”.

Source: PubChem BioAssay AID651703 (Broad Institute, 2012)
